Experimental findings from PubChem BioAssay (Tox21) are described below.

Structures are written as SMILES. Records with an inconclusive call do not appear. Entries that show only a call come without a potency. A number with no mark means an inactive call. Calls of active or inactive are those of the source. The call rests on the fitted dose curve; in most records, active means well fitted cell-killing curve with a large enough effect in the repeat runs; inconclusive means weak or mixed curves; inactive means flat fitted curve, though single readings scatter.
Potency means the concentration at half of the fitted maximal effect.

The nature of this experiment: qHTS assay to identify small molecule antagonists of the estrogen related receptor (ERR) signaling pathway from Tox21 library - cell viability counter screen (AID 1224834). Further: nearly all actives have a fitted effect of over 30% in size. The following applies: ERR reporter cells viability, CellTiter-Fluor, 17.5 h; series mostly up to 92.4 µM. An excerpt: National Center for Advancing Translational Sciences [NCATS]
NIH Chemical Genomics Center [NCGC]
U.S. Environmental Protection Agency [EPA]
National Institutes of Environmental Health Sciences [NIEHS]
National Toxicology Program [NTP]
U.S. Food and Drug Administration [FDA]
Estrogen related receptors (ERRs), the first orphan nuclear receptors discovered, play an important role in the control of cellular energy metabolism. ERRs are required for high-energy production in response to the environmental challenges. ERR-alpha was also identified as an adverse marker for breast cancer progression; ERR-alpha-positive tumors have a poor prognosis. To screen and to identify environmental compounds that perturb the ERR signaling pathways could provide valuable information for potential therapeutic or preventive measures in the treatment of metabolic disease. To differentiate true ERR antagonists or agonist from cytotoxic substances, the assay is multiplexed with cell viability assay.
Tox21 Assay Protocol Summary:
The ERR cells were dispensed at 2,000 cells/5 ul/well in 1536-well white plates using a Multidrop dispenser. After the assay plates were incubated at a 37 C/5% CO2 incubator for 6 hours, 23 nL of compounds dissolved in DMSO, positive and negative controls or DMSO only was transferred to the assay plate by a pin tool. The plates were incubated at 37 C for 17.5 hours. 1 ul/well of CellTiter-Fluor reagent was added into the assay plates using a Flying Reagent Dispenser. After 30-minute incubation at 37 C/5% CO2, the fluorescence intensity in the plates was measured using a ViewLux plate reader.
On the technique in general: qHTS replaces the single test concentration by a dilution series.
Regarding `Cc1oncc1C(=O)Nc1ccc(C(F)(F)F)cc1`, the Potency result is “inactive”.

Turning to `CCOC(=O)c1ccccc1OC`, the Potency entry was “inactive”.

Regarding `O=C(C(=O)c1ccccc1)c1ccccc1`, the Potency entry was “inactive”.

For `COc1cc2ncnc(Nc3ccc(F)c(Cl)c3)c2cc1OCCCN1CCOCC1`, the Potency was 21.1 µM (active).

With `CNC(=S)NC`, the Potency entry was “inactive”.

Regarding `CCCCCCCCCCCC[N+](C)(C)CC(=O)[O-]`, the Potency result is “inactive”.

As for `COc1ccccc1N=Nc1c(S(=O)(=O)O)cc2cc(S(=O)(=O)O)cc(NC(C)=O)c2c1O`, the Potency is 25.7 µM (active).

On to `N#C/C(=C1\SCC(c2ccccc2Cl)S1)n1ccnc1` (stereo not given), for which the Potency result was “inactive”.

As for `[O]=[Bi]`, the viability change, negative = cytotoxic was 0.391% [at 8.39 µM].

Consider `Cc1cc2nc3ccc(=[N+](C)C)cc-3sc2cc1N`, for which the Potency is 2.66 µM (active).

Turning to `CC(C)CCCCCCOC(=O)CCCCC(=O)OCCCCCCC(C)C`, the Potency result is “inactive”.

As for `C(=C\c1ccccc1)/CN1CCN(C(c2ccccc2)c2ccccc2)CC1`, the Potency entry was “inactive”.

Take `CC(=N\O)/C(C)=N/O`: the Potency result was “inactive”.

Regarding `Cc1oc(C)c(C(=O)Nc2ccccc2)c1C`, the Potency entry was “inactive”.

For `CN1CCN(c2c(F)cc3c(=O)c(C(=O)O)cn4c3c2OCN4C)CC1`, the viability change, negative = cytotoxic was 6.99% [at 19 µM].

As for `c1ccc(COCc2ccccc2)cc1`, the Potency result is “inactive”.

As to `CCCC1C(CC)=CC(CC)=CN1c1ccccc1` (stereo not given), the Potency entry was “inactive”.

For the molecule `C[C@@H]1C[C@H]2[C@@H]3CCC4=CC(=O)C=C[C@]4(C)[C@@]3(F)[C@@H](O)C[C@]2(C)[C@H]1C(=O)CO`, the Potency entry was “inactive”.

Consider `CCCCCCCCCCCCCCC[C@H](O)[C@@H](N)CO`, for which the Potency result is “inactive”.

Take `CCC1(C)CC(=O)NC1=O` (stereo not given): the Potency entry is “inactive”.

Consider `COc1ccc(C(=O)c2cccc(O)c2)c(OC)c1`, for which the Potency result is “inactive”.

Regarding `CCCCOC(=O)CCS`, the Potency entry is “inactive”.

With `Nc1c(I)cc(I)c(C(=O)N(CCC(=O)O)c2ccccc2)c1I`, the Potency entry was “inactive”.

`CC(C)(CCl)c1ccccc1`: the Potency entry was “inactive”.

With `COc1cc2c(N3CCN(C(=O)Nc4ccc(OC(C)C)cc4)CC3)ncnc2cc1OCCCN1CCCCC1`, the Potency was 29.8 µM (active).

Consider `Cc1ccc(/C=N/n2c(-c3ccccc3)csc2=S)cc1`, for which the Potency entry was “inactive”.

Turning to `C[C@@H]1C[C@H]2[C@@H]3CCC4=CC(=O)C=C[C@]4(C)[C@@]3(F)[C@@H](O)C[C@]2(C)[C@@]1(O)C(=O)CO`, the Potency result was “inactive”.

Consider `O=C(CCCCCCCCC#CI)Oc1ccccc1`, for which the Potency result is “inactive”.

`CC(C)OCC1CO1` (stereo not given): the Potency result is “inactive”.

Take `Cc1nc2ccccc2s1`: the Potency result was “inactive”.

Take `CC(C)c1nnc2ccc(-c3ocnc3-c3cc(F)ccc3F)cn12`: the Potency entry is “inactive”.

On to `COc1ccc(CCC(=O)c2c(O)cc(O[C@@H]3O[C@H](CO)[C@@H](O)[C@H](O)[C@H]3O[C@@H]3O[C@@H](C)[C@H](O)[C@@H](O)[C@H]3O)cc2O)cc1O`, for which the Potency entry was “inactive”.

As for `CCOC(=O)OCC`, the Potency result was “inactive”.

As for `C[Si](NC1CCCCC1)(NC1CCCCC1)NC1CCCCC1`, the Potency entry is “inactive”.

`CC(C)=CC=O`: the Potency entry was “inactive”.

With `O=Cc1c(Cl)cccc1Cl`, the Potency entry was “inactive”.

In the case of `Cn1c(=O)c2c(ncn2CC(=O)O)n(C)c1=O`, the Potency entry is “inactive”.

Take `C=CCNc1nc(NCC=C)nc(N2CCN(C(c3ccc(F)cc3)c3ccc(F)cc3)CC2)n1`: the Potency result is “inactive”.

Take `C[N+]1(C)CCC(=C(c2ccccc2)c2ccccc2)CC1`: the Potency result is “inactive”.

As to `C=CCCCCCCCCCCCCCCCC`, the viability change, negative = cytotoxic was 0.934% [at 8.39 µM].
